From PubChem BioAssay (EPA / NIEHS) come the findings set out here.

SMILES strings stand for the structures. Activity calls are given as the source filed them. The calls were made as follows: active = hit-call score of the fitted dose curve at least 0.9, where 1 is the maximum; inactive = score below 0.9.

Read-out in assay [1]: Tissue Factor, F3 (gene 2152)
Nature of the assay: BSK_CASM3C_TissueFactor: BioMAP Diversity Plus: CASM3C Assay for Tissue Factor Biomarker Activity (AID 2283052).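 Also: cell surface tissue factor protein level read by ELISA.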 The conditions noted are these: primary human coronary artery smooth muscle cells; actives raise or lower the signal.

Read-out in assay [2]: Interferon-gamma inducible Protein 10 (IP10), CXCL10 (gene 3627)
Nature of the assay: BSK_hDFCGF_IP10: BioMAP Diversity Plus: hDFCGF Assay for Interferon-gamma inducible Protein 10 (IP10) Biomarker Activity (AID 2283053). As to conditions: primary human foreskin fibroblasts; actives raise or lower the signal. In outline: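 Cells: human dermal foreskin fibroblasts. Exposure: 24 h post-dosing. Detection: IP-10 ELISA, with values expressed against DMSO controls and fitted in both directions.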

Read-out in assay [3]: Urokinase-type plasminogen activator receptor (uPAR), PLAUR (gene 5329)
Kind of assay: BSK_CASM3C_uPAR: BioMAP Diversity Plus: CASM3C Assay for Urokinase-type plasminogen activator receptor (uPAR) Biomarker Activity (AID 2283054).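 Also: cell-surface uPAR protein level quantified by ELISA.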 The conditions noted are these: primary human coronary artery smooth muscle cells; actives raise or lower the signal.

Read-out in assay [4]: Vascular cell adhesion molecule 1 (VCAM1), VCAM1 (gene 7412)
Kind of assay: BSK_CASM3C_VCAM1: BioMAP Diversity Plus: CASM3C Assay for Vascular cell adhesion molecule 1 (VCAM1) Biomarker Activity (AID 2283055).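 Also: VCAM-1 protein level quantified by ELISA on the cells.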 As to conditions: primary human coronary artery smooth muscle cells; actives raise or lower the signal.

Read-out in assay [5]: Collagen III, COL3A1 (gene 1281)
Nature of the assay: BSK_hDFCGF_CollagenIII: BioMAP Diversity Plus: hDFCGF Assay for Collagen III Biomarker Activity (AID 2283056). As to conditions: primary human foreskin fibroblasts; actives raise or lower the signal. A digest of the protocol: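 Response relative to DMSO, fitted in both directions, reflects ELISA-measured collagen III in human primary skin fibroblasts 24 h after compound addition.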

Read-out in assay [6]: Epidermal growth factor receptor (EGFR), EGFR (gene 1956)
Nature of the assay: BSK_hDFCGF_EGFR: BioMAP Diversity Plus: hDFCGF Assay for Epidermal growth factor receptor (EGFR) Biomarker Activity (AID 2283057). As to conditions: primary human foreskin fibroblasts; actives raise or lower the signal. A digest of the protocol: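 Dosing human primary skin fibroblasts, then measuring surface EGFR by ELISA at 24 h, gives the endpoint; gains and losses relative to DMSO were fitted in both directions.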

Read-out in assay [7]: Interleukin-8 (IL8), CXCL8 (gene 3576)
Kind of assay: BSK_hDFCGF_IL8: BioMAP Diversity Plus: hDFCGF Assay for Interleukin-8 (IL8) Biomarker Activity (AID 2283058). The conditions noted are these: primary human foreskin fibroblasts; actives raise or lower the signal. In outline:
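Fibroblast monolayers (human foreskin, hDFCGF) received test chemical for 24 h before ELISA detection of IL-8; either increases or decreases relative to DMSO count as activity.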

Assay [8] in a line: BSK_hDFCGF_Proliferation: Cell Proliferation Assessment in the BioMAP Diversity Plus: hDFCGF Assay (AID 2283059).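 Also: curves fitted for both rise and fall of signal versus DMSO baseline.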 The conditions noted are these: primary human foreskin fibroblasts. In outline:
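Sub-confluent human foreskin fibroblast cultures receive test chemical […]. Relative cell number is quantified by sulforhodamine B staining (0.1%, after 10% TCA fixation) at 560 nm, with bidirectional fitting referenced to DMSO.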

Read-out in assay [9]: Macrophage colony-stimulating factor (MCSF), CSF1 (gene 1435)
Kind of assay: BSK_hDFCGF_MCSF: BioMAP Diversity Plus: hDFCGF Assay for Macrophage colony-stimulating factor (MCSF) Biomarker Activity (AID 2283060). As to conditions: primary human foreskin fibroblasts; actives raise or lower the signal. A digest of the protocol:
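fibroblasts (human foreskin, primary), 24 h post-dose; M-CSF by ELISA; bidirectional fit, DMSO = baseline.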

The nature of assay [10]: BSK_hDFCGF_SRB: Viability Assessment in the BioMAP Diversity Plus: hDFCGF Assay (AID 2283061).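 Also: cells exposed to compound for 24 h before the read.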 The conditions noted are these: primary human foreskin fibroblasts. A digest of the protocol:
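SRB-based viability read on primary human skin fibroblasts at 24 h: TCA fixation, 0.1% dye, 560 nm. Gain or loss of signal is fitted against the DMSO negative control.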

Read-out in assay [11]: TIMP metallopeptidase inhibitor 1 (TIMP1), TIMP1 (gene 7076)
Nature of the assay: BSK_hDFCGF_TIMP1: BioMAP Diversity Plus: hDFCGF Assay for TIMP metallopeptidase inhibitor 1 (TIMP1) Biomarker Activity (AID 2283062). As to conditions: primary human foreskin fibroblasts; actives raise or lower the signal. A digest of the protocol:
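Bidirectional curve fitting against DMSO baseline yielded this endpoint, based on ELISA detection of TIMP-1 in primary human foreskin fibroblasts exposed to compound for 24 h.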

Read-out in assay [12]: Monokine induced gamma interferon (MIG), CXCL9 (gene 4283)
Kind of assay: BSK_hDFCGF_MIG: BioMAP Diversity Plus: hDFCGF Assay for Monokine induced gamma interferon (MIG) Biomarker Activity (AID 2283063). As to conditions: primary human foreskin fibroblasts; actives raise or lower the signal. A digest of the protocol:
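Endpoint derived by bidirectional fitting relative to DMSO; MIG quantified via ELISA in primary human foreskin fibroblasts harvested 24 h after dosing.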

Read-out in assay [13]: Matrix Metallopeptidase 1 (MMP1), MMP1 (gene 4312)
Kind of assay: BSK_hDFCGF_MMP1: BioMAP Diversity Plus: hDFCGF Assay for Matrix Metallopeptidase 1 (MMP1) Biomarker Activity (AID 2283064). The conditions noted are these: primary human foreskin fibroblasts; actives raise or lower the signal. A digest of the protocol:
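ELISA read-out of MMP1 from human foreskin fibroblasts (primary skin cells), 24 h post-dose. Gain or loss of signal was fitted bidirectionally versus DMSO negative control; cytotoxicity was checked by SRB in parallel cultures.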

Read-out in assay [14]: Vascular cell adhesion molecule 1 (VCAM1), VCAM1 (gene 7412)
Nature of the assay: BSK_hDFCGF_VCAM1: BioMAP Diversity Plus: hDFCGF Assay for Vascular cell adhesion molecule 1 (VCAM1) Biomarker Activity (AID 2283065).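 As to AC50: VCAM-1 protein level quantified by ELISA after 24 h chemical exposure.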 As to conditions: primary human foreskin fibroblasts; actives raise or lower the signal. In outline: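 Measured after 24 h chemical treatment of primary human skin fibroblasts, VCAM-1 was detected by ELISA and concentration-response analysed in both directions versus DMSO vehicle.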

Read-out in assay [15]: Plasminogen activator inhibitor-1 (PAI1), SERPINE1 (gene 5054)
Nature of the assay: BSK_hDFCGF_PAI1: BioMAP Diversity Plus: hDFCGF Assay for Plasminogen activator inhibitor-1 (PAI1) Biomarker Activity (AID 2283066). As to conditions: primary human foreskin fibroblasts; actives raise or lower the signal. A digest of the protocol:
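Fibroblasts from human foreskin were treated with test chemical. After 24 h, PAI-1 was measured by ELISA. Activity was fitted in both directions relative to DMSO.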

Read-out in assay [16]: Intercellular Adhesion Molecule 1 (ICAM1), ICAM1 (gene 3383)
Nature of the assay: BSK_KF3CT_ICAM1: BioMAP Diversity Plus: KF3CT Assay for Intercellular Adhesion Molecule 1 (ICAM1) Biomarker Activity (AID 2283067). As to conditions: primary human keratinocytes with fibroblasts; actives raise or lower the signal. A digest of the protocol: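 Bidirectional curve fitting against a DMSO baseline was applied to ICAM-1 ELISA signal from primary human skin co-cultures harvested 24 h after treatment, with SRB staining of parallel wells for overt cytotoxicity.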

Read-out in assay [17]: Interferon-gamma inducible Protein 10 (IP10), CXCL10 (gene 3627)
Kind of assay: BSK_KF3CT_IP10: BioMAP Diversity Plus: KF3CT Assay for Interferon-gamma inducible Protein 10 (IP10) Biomarker Activity (AID 2283068). The conditions noted are these: primary human keratinocytes with fibroblasts; actives raise or lower the signal. A digest of the protocol: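 ELISA read-out of IP-10 after 24 h chemical dosing of human skin primary co-culture (keratinocytes, foreskin fibroblasts). Gain or loss of signal relative to DMSO, bidirectional curve fit.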

Assay [18] in a line: BSK_KF3CT_SRB: Viability Assessment in the BioMAP Diversity Plus: KF3CT Assay (AID 2283069).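 Also: total protein by sulforhodamine B staining as a cytotoxicity measure; fitted for both signal gain and loss against DMSO baseline.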 The conditions noted are these: primary human keratinocytes with fibroblasts. In outline: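 SRB read-out at 560 nm (0.1% stain, TCA-fixed cells) gauges overt cytotoxicity in a human skin keratinocyte–fibroblast co-culture 24 h post-dosing. Signal change was fitted bidirectionally relative to DMSO control.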

Read-out in assay [19]: TIMP metallopeptidase inhibitor 2 (TIMP2), TIMP2 (gene 7077)
Nature of the assay: BSK_KF3CT_TIMP2: BioMAP Diversity Plus: KF3CT Assay for TIMP metallopeptidase inhibitor 2 (TIMP2) Biomarker Activity (AID 2283071). The conditions noted are these: primary human keratinocytes with fibroblasts; actives raise or lower the signal. In outline: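 Chemicals were dosed onto human skin primary co-cultures of keratinocytes and foreskin fibroblasts, and TIMP-2 was measured by ELISA after 24 hours. Activity in either direction was fitted relative to DMSO.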

Read-out in assay [20]: Interleukin-1 alpha (IL1a), IL1A (gene 3552)
Kind of assay: BSK_KF3CT_IL1a: BioMAP Diversity Plus: KF3CT Assay for Interleukin-1 alpha (IL1a) Biomarker Activity (AID 2283070). The conditions noted are these: primary human keratinocytes with fibroblasts; actives raise or lower the signal. In outline:
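Primary skin co-culture (keratinocytes, foreskin fibroblasts), 24 h exposure; ELISA for IL-1a; bidirectional curve fit vs DMSO.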

What is called AC50 is the concentration at which the activity in the assay is half-maximal. Consider `O=C1C2CC=CCC2C(=O)N1SC(Cl)(Cl)Cl` (configuration not stated), for which the outcome in [1] and in assay [11] was inactive. Moreover, the AC50 in [2] is 6.95 µM (active); in assay [3], 32.2 µM (active); in assay [4], 22.5 µM (active); in assay [5], 6.44 µM (active); in [6], 5.78 µM (active); in [7], 12.1 µM (active). The AC50 was 1.85 µM (active) in assay [8]; 6.29 µM (active) in [9]; 6.26 µM (active) in [10]; 7.37 µM (active) in assay [12]; 10.7 µM (active) in assay [13]; 5.37 µM (active) in [14]. Besides, the AC50 is 7.58 µM (active) in [15]; 9.86 µM (active) in assay [16]; 10.3 µM (active) in assay [17]; 5.79 µM (active) in assay [18]; 11.2 µM (active) in [19].

Regarding `CNC(=O)Oc1cccc2ccccc12`, the outcome in [1], in [2], in assay [3], in assay [4], in [5] and in assay [6] was inactive. Further, the result in [7], in assay [10], in assay [12], in [15], in [16] and in assay [17] was inactive. Further, the outcome in assay [18], in assay [20] and in assay [19] was inactive. Besides, the AC50 in [8] is 13.9 µM (active); in assay [9] it was 29.7 µM (active); in [13], 3.91 µM (active); in assay [14], 20 µM (active).

On to `CCN(CC)c1nc(C)cc(OP(=S)(OC)OC)n1`, for which the outcome in assay [1], in assay [3], in [4], in assay [5], in assay [6] and in assay [7] was inactive. The outcome in [10], in assay [11], in [12], in assay [16], in assay [17] and in assay [18] was inactive. Moreover, the outcome in assay [20] and in [19] was inactive. The AC50 in assay [2] is 20 µM (active); in assay [8], 20 µM (active); in [9] it was 14.6 µM (active); in assay [13], 4.09 µM (active); in [14], 27 µM (active); in assay [15], 11.3 µM (active).

Take `Cc1cc(C)nc(Nc2ccccc2)n1`: the result in assay [1], in assay [2], in assay [3], in [4], in [5] and in [6] was inactive. Also, the outcome in [7], in assay [8], in [9], in assay [10], in assay [11] and in assay [12] was inactive. For the same compound, the result in assay [13], in assay [14], in [15], in assay [16], in assay [17] and in assay [18] was inactive. Besides, the result in [20] and in [19] was inactive.

In the case of `CCN(CC)C(=O)C(C)Oc1cccc2ccccc12` (configuration not stated), the outcome in assay [1], in [3], in assay [4], in [6], in assay [7] and in [8] was inactive. Further, the result in assay [9], in assay [10], in [11], in [12], in [13] and in assay [15] was inactive. The result in [16], in [17], in assay [18], in [20] and in assay [19] was inactive. For the same compound, the AC50 in [2] was 3.97 µM (active); in assay [5], 0.148 µM (active).

In the case of `Nc1cnn(-c2ccccc2)c(=O)c1Cl`, the result in assay [1], in [2], in assay [3], in [4], in assay [5] and in [6] was inactive. In addition, the outcome in [7], in [8], in [9], in assay [10], in [11] and in [12] was inactive. Further, the outcome in assay [13], in [14], in assay [15], in assay [16], in assay [17] and in assay [18] was inactive. For the same compound, the result in assay [20] and in [19] was inactive.
